High-throughput results from PubChem.
SW480 rerep – A quantitative high throughput screen for small molecules that induce DNA re-replication in SW480 colon adenocarcinoma cells. SW480 DNA re-replication, Hoechst DNA content imaging, 48 h. Potency, µM (doses to about 46.1 µM), without a hit: at the top dose re-replication activation, most hits filed as activators. actives 1.8% (n = 340,000). AID 624297, 2012; note: % of control where 0% means no effect; nearly all actives have a fitted effect of over 55% in size
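DNA re-replication was detected as more nuclei of elevated Hoechst intensity after 48 hr exposure to compound (23 nL pinned per well of 250 cells).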
KB-V1 MDR tox – qHTS assay for MDR1-selective chemotherapeutics: Primary screen using the drug-selected MDR subline cells KB-V1. KB-V1 MDR cells viability, CellTiter-Glo, 72 h. Potency, µM (top dose mostly 46.1 µM), most hits filed as cytotoxic. actives 3.4% (n = 400,000); note: % is set by controls: 0 for no effect and ±100 for the full control effect; nearly all actives have a fitted effect of over 60% in size
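Readout: CellTiter-Glo luminescence, 10 min after addition. Cells: KB-V1 MDR subline, 72 h at 37 degrees C with compound. Analysis: corrected, normalized data fitted to concentration-effect curves.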
MCF10A rereplic – A quantitative high throughput screen for small molecules that induce DNA re-replication in MCF 10a normal breast cells. MCF 10A DNA re-replication, Hoechst nuclear intensity, 48 h. Potency, µM (doses to about 46.1 µM), inactives show at the highest dose activity, positive = re-replication, most hits filed as activators. actives 2.9% (n = 350,000); note: % of control where 0% means no effect; nearly all actives have a fitted effect of over 50% in size
HT1080NT lethal – qHTS for induction of synthetic lethality in tumor cells producing 2HG: qHTS for the HT-1080-NT fibrosarcoma cell line; actives 1.6% (n = 360,000); Potency, µM (top dose mostly 46.1 µM), inactives show at the top dose activity, negative = less viability, usual class: cytotoxic; HT-1080-NT fibrosarcoma viability, CellTiter-Glo ATP luminescence, 48 h;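 note: NT is the 2HG producing partner of a matched IDH1 knockdown line; 0% = DMSO-treated cells and -100% = media-only wells without cells; nearly all actives have a fitted effect of over 55% in size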
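Viability of the 2HG-overproducing fibrosarcoma line after 48 hours of compound exposure at 37 degrees C was determined by luminescence with CellTiter-Glo, and concentration-effect curves were then fitted and categorized.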
HT1080 IDH1KD tx – qHTS for induction of synthetic lethality in tumor cells producing 2HG: qHTS for the HT-1080-IDH1KD cell line | HT-1080 IDH1 knockdown viability, ATP luminescence, 48 h | Potency, µM (series often up to 46.1 µM), for the others: at the highest dose activity, negative = toxicity, usual class: cytotoxic | actives 2% (n = 360,000) | AID 686971, 2013;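 note: 0% = DMSO wells and -100% = cell-free medium wells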
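After a 2 h attachment period, IDH1KD HT-1080 cells took pin-transferred compound for 48 h at 37 °C; ATP-based luminescence after 10 min room-temperature reagent incubation reported viability.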
KB-3-1 tox – qHTS assay for MDR1-selective chemotherapeutics: Primary screen using the parental adenocarcinoma cell KB-3-1. KB-3-1 viability, CellTiter-Glo ATP luminescence, 72 h. Potency, µM (top dose mostly 46.1 µM), actives largely listed as cytotoxic. actives 1.4% (n = 400,000); note: % is set by controls: 0 for no effect and ±100 for the full control effect; nearly all actives have a fitted effect of over 60% in size
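Multi-concentration cytotoxicity screen in KB-3-1 cells grown in DMEM lacking phenol red with 10% FBS. After 72 h at 37 °C with compound, ATP-dependent luminescence was recorded.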
An asterisk follows results filed as active; i = inactive; ? = inconclusive; . = no result given; [ ] = dose if it differs, or a comment. Most compounds without a hit are left out; they make up all but 7.9% or so of the library. Calls come from the whole dose curve; as a rule, active = well fitted curve in the direction sought with a large enough effect; inconclusive = small, poorly fitted or top-dose-only effect, or another doubt; inactive = no such curve, though single readings can be large; an effect the other way counts as inactive or inconclusive. Potency is the fitted concentration of half-maximal effect.

SMILES | SW480 rerep | KB-V1 MDR tox | MCF10A rereplic | HT1080NT lethal | HT1080 IDH1KD tx | KB-3-1 tox
COc1cc([N+](=O)[O-])ccc1N/C=C/C(=O)c1cccs1 | -2% | 3.3µM* | 23% | 4%[9.24 µM] | ? | 5.2µM*
CCSc1nnc(NC(=O)CSc2nc3c(c(=O)n2C)SC(C)C3)s1 (centres undefined) | 3% | 2.9µM* | -4% | 20% | 1% | i
Cc1ccccc1-n1c([C@@H]2C[C@H]2c2ccccc2)n[nH]c1=S | -11% | i | -2% | -2% | -1% | i
CC1CN(CCC(=O)Nc2ccccc2F)CC(C)O1 (centres undefined) | 3% | i | 1% | -1% | 9% | i
CS(=O)(=O)Nc1ccc(C2=NN(C(=O)c3ccccc3)C(c3cccs3)C2)cc1 (centres undefined) | -12% | ? | 4% | -10% | -10% | i
CN(C)CCCNC(=S)Nc1ccc(Oc2ccccc2)cc1 | 1% | i | 9% | -28% | -9% | i
CC(=O)N1CCC2(CC1)CC(=O)c1cc(OCC(=O)N3CCOCC3)ccc1O2 | 21µM* | i | 7% | 3% | 5% | i
O=c1[nH]c(CN2CCN(S(=O)(=O)/C=C/c3ccccc3)CC2)nc2ccccc12 | 2% | i | 28% | -11% | -5% | i
C/C(=N/NC(=O)CNC(=O)COc1cccc(C)c1)c1ccc(Cl)cc1 | -9% | i | -4% | 15% | 9% | i
Cc1cccc(-c2cc(-c3ccccc3)nc(SCC(=O)Nc3ccccc3)c2C#N)c1 | . | i | . | . | . | i
Cc1cc(Cl)ccc1OCC(=O)NCCOC(=O)Nc1sc(=S)n(C)c1C | -4% | ? | -2% | -20% | ? | i
O=C1NCCN(Cc2ccoc2)C1CC(=O)N(CCO)Cc1ccccc1 (centres undefined) | 18µM* | i | -5% | 15% | 1% | i
Cc1cc(Cl)ccc1OCCCC(=O)NO | ? | i | 3% | 21µM* | 21µM* | ?
Cc1ccc(N(CC(=O)Nc2ccccc2-c2ccccc2)S(=O)(=O)c2ccccc2)c(C)c1 | 5% | i | 21µM* | -6% | -12% | i
CC1(C)C2CC[C@]1(C)[C@@H](O)C2 | 1% | . | -2% | . | . | .
C=CCn1c(SCc2ccccc2Cl)nnc1-c1sc2nc(C)cc(C)c2c1N | 18µM* | i | 10µM* | ? | 12% | i
CCCCCNCC(=O)Nc1cccc(C(=O)Nc2cccc(C(F)(F)F)c2)c1 | 18% | 23µM* | ? | 21µM* | 16µM* | ?
O=C(O)COc1ccc2c(c1)O/C(=C\c1cccs1)C2=O | 16µM* | i | ? | 1% | 12% | i
CN(C)c1ccc(Cn2ccc3ccccc32)cc1 | . | i | . | . | . | i
CS(=O)(=O)c1ncc(Cl)c(C(=O)Nc2ccc3ccccc3c2)n1 | 1.2µM* | i | ? | 9.2µM* | 2.9µM* | i
CC1CCCN(C(=O)CN2CCC(c3nc4ccc(Cl)cc4[nH]3)CC2)C1 (centres undefined) | -12% | ? | 2% | 0% | -1% | i
COc1ccc(NCC(=O)Nc2ccc(C#N)cc2)cc1Cl | 7% | i | 2% | -3% | -7% | i
O=C(NCCc1nc2ccccc2[nH]1)c1ccc(F)cc1 | 3% | 12µM* | 1% | 0% | -19% | ?
COc1cc(S(=O)(=O)NCCCN2CCOCC2)ccc1Cl | 10% | i | 5% | 4% | -22% | i
COCCn1c(-c2ccccc2)cnc1SCC(=O)Nc1cccc2ccccc12 | 8% | 5.2µM* | ? | -7% | -6% | i
SMILES | SW480 rerep | KB-V1 MDR tox | MCF10A rereplic | HT1080NT lethal | HT1080 IDH1KD tx | KB-3-1 tox
O=C(NC1CCN(Cc2ccc3ccccc3c2)CC1)c1ccccc1 | -1% | ? | 4% | -4% | 6% | i
CC(C)NC(=O)NC(=O)COc1ccc(Br)cc1Br | 12% | ? | 23µM* | -4% | -9% | i
Cc1cnc(C(=O)O)c[n+]1[O-] | 1% | . | 1% | . | . | .
Cn1ncc2c(O/N=C(\N)c3ccc(C(F)(F)F)cc3)ncnc21 | 7.3µM* | ? | ? | 21µM* | 16µM* | ?
CNc1cccnc1C=NNC(N)=S | 0.92µM* | ? | 28% | -17% | ? | ?
COc1cc(Br)cc(C=Nc2cccc(C(F)(F)F)c2)c1O | -1% | i | 21µM* | -16% | ? | ?
O=c1n2c(c(O)n1C1CCCCC1)C(c1ccccc1)=Nc1ccccc1C2 | . | 16µM* | . | -1% | 10% | i
CC(C)CNC(=O)c1cccc(NC(=O)c2ccc(Cl)c([N+](=O)[O-])c2)c1 | 7% | 21µM* | ? | -3% | 0% | i
COc1cc(/C=N/NC(=O)NC23CC4CC(CC(C4)C2)C3)ccc1O | -5% | i | 4% | 26µM* | ? | i
CCCCCCCCOC(=O)C1=C(C)Nc2nnnn2C1c1cccs1 (centres undefined) | 16% | 15µM* | ? | ? | ? | ?
Cc1cccc(N(Cc2ccccc2)C(=O)C2CCN(C(=O)c3ccccc3C)CC2)c1 | 5% | i | 12% | -1% | -10% | i
CC(Sc1n[nH]c(-c2ccccc2)n1)C(=O)c1c(N)n(C)c(=O)n(C)c1=O (centres undefined) | -2% | i | -3% | 11% | 10% | i
C/C(CC(=O)Nc1ccc([N+](=O)[O-])cc1)=N\NC(=O)c1ccccc1O | 25% | i | ? | -27% | -25% | i
COc1ccc(C(=O)c2sc(Nc3ccccc3)nc2C)cc1 | -1% | i | ? | -18% | ? | i
CCc1ccccc1NC(=O)C1COc2ccccc2C1 (centres undefined) | . | ? | . | . | . | i
